Source: PubChem BioAssay AID1274 (Emory University Molecular Libraries Screening Center, 2008)
Screen size: about 220,000 compounds; about 1,100 (0.5%) were called active.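 Rule for the calls: active = inhibition above about 30% (limit read from the data); inactive = the rest.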 For the sample, actives were picked, then their nearest neighbours and some compounds at random.

Molecular target: Neutrophil cytosol factor 1 (Homo sapiens) (UniProt P14598)
Test: p47phox/p22phox peptide binding inhibitors, primary screen, biochemical, uHTS, NADPH oxidase regulatory subunit (AID 1274);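 note: 0% = p47phox with labelled peptide and 100% = labelled peptide alone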
Conditions: fluorescence polarization, 2 h, at 24.7 µM, active compounds read high

Neutrophil cytosol factor 1 (Homo sapiens), sequence (P14598 whole entry, looked up): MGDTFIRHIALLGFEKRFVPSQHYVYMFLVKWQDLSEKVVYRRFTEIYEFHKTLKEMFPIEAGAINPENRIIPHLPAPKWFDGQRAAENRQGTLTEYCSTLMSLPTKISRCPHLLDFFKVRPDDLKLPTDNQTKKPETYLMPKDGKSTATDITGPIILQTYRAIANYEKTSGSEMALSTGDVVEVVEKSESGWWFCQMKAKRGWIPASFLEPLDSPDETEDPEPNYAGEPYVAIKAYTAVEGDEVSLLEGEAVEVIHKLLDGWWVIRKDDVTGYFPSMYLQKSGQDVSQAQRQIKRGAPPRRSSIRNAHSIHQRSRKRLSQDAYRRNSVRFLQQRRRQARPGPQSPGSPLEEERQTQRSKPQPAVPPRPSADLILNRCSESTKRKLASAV

inhibition, active:
COc1ccc(N2C(=O)CNC2=S)cc1 41.5%
Oc1ccc(CNc2ccccc2O)cc1 72.8%
Cc1cc(C)c2nc3nc(C)cc(C)c3c(N)c2c1 35.3%
CCOc1cc(NC(=O)c2ccco2)c(OCC)cc1NC(=O)COc1ccccc1 35.5%
O=C(NCCCN1CCCCCC1)c1ccc(N2CCCC2=O)cc1 31.1%
C[N+](C)(C)CCNC(=O)c1c(O)c2c([nH]c1=O)CCCC2 31.8%
O=C1/C(=C/c2cccs2)SC(=S)N1C1CCS(=O)(=O)C1 (stereo not drawn) 136%
COc1ccc(OC)c(NC(=O)CCN2CCC(C)CC2)c1 43.5%
CN1/C(=C\C=C2\N=C(c3ccc(F)cc3)OC2=O)C(C)(C)c2ccccc21 149%
CCN1CCN(CCNC(=O)c2ccc(/C=C3/Sc4ccccc4N(Cc4cccc(C)c4)C3=O)cc2)CC1 102%
CSc1sc(C)cc1C1C(C#N)=C(N)N(c2cccnc2)C2=C1C(=O)CCC2 (stereo not drawn) 40.6%
Oc1ccc2ccccc2c1N=Nc1nccs1 59.9%
OC(CNCC1CCCO1)Cn1c2ccc(Br)cc2c2cc(Br)ccc21 (stereo not drawn) 64%
CC(CNS(=O)(=O)c1ccc(Br)cc1)CN(C)C (stereo not drawn) 92%
Cc1ccnc(NS(=O)(=O)c2ccc(NC(=O)c3ccc(S(=O)(=O)N(C)C)cc3)cc2)n1 93.9%
CC(=O)NCCc1ccc(S(=O)(=O)N(C)C2CCS(=O)(=O)C2)cc1 (stereo not drawn) 32.2%
CCN1CCN(C(c2cccnc2)c2cc(Cl)c3cccnc3c2O)CC1 (stereo not drawn) 38.2%
Cc1nc2nc(C)c(CCC(=O)N3CCN(c4ccccc4)CC3)c(C)n2n1 37.8%
CC1=C/C(=N\OS(=O)(=O)c2ccccc2)C=CC1=O 53.2%

inhibition, inactive:
CCc1ccc(C2C(C#N)=C(N)N(N(C)C)C3=C2C(=O)CCC3)s1 (stereo not drawn) -16.9%
CN(C)c1nc(=Nc2cccc(Cl)c2)ss1 -21.8%
Nc1nnnn1/N=C/c1cccs1 -3.56%
COc1ccc(-c2csc(-c3cccs3)n2)cc1OC -15.5%
COc1ccc2[nH]c3ccc(OC)cc3c2c1 -9.23%
Cc1cccc2cc(CN(Cc3cccs3)C(=S)NCc3ccco3)c(=O)[nH]c12 -184%
CCOC(=O)Cn1nnnc1C 6.81%
O=c1[nH]c2cccnc2n1-c1ccc([N+](=O)[O-])cc1 3.76%
OC(CN1C2=NCCCN2c2ccccc21)c1ccc(Br)cc1 (stereo not drawn) -5.7%
COCCOC(=O)C1=C(C)Nc2nc(C)nn2C1c1ccccc1 (stereo not drawn) -2.35%
Cn1c(SCC(=O)OC2CCCCC2)nnc1-c1ccc(S(=O)(=O)N2CCCC2)cc1 -1.77%
O=C(NCc1ccco1)C1CCCN1S(=O)(=O)c1ccccc1C(F)(F)F (stereo not drawn) -2.26%
Oc1ccc(N=Nc2nccs2)c(O)c1 -48.9%
CC1=C(C)C(=O)OC(C(C)C2CCC3C4CC=C5CC(OC6OC(COC7OC(CO)C(O)C(O)C7O)C(O)C(O)C6O)CC(O)C5(C)C4CCC23C)C1 (stereo not drawn) -3.03%
COc1ccccc1OCCNC(=O)c1cc([N+](=O)[O-])cc([N+](=O)[O-])c1 5.08%
CC1=C/C(=N\S(=O)(=O)c2ccccc2)C(C(C)C)=CC1=O -6.28%
COc1ccccc1P(=O)(c1ccccc1)c1ccccc1NC(C)=O (stereo not drawn) 7.25%
O=C(NN1C(=O)C2CCCCC2C1=O)c1ccco1 (stereo not drawn) 8.97%
O=C(/C=C/c1ccccc1)Nc1nnc(SCC(=O)c2ccc3ccccc3c2)s1 -19.6%
CC(C)=CCCC1(C)C=Cc2c(ccc3c2[nH]c2cc(O)c(C)cc23)O1 (stereo not drawn) -11.9%
COc1ccc(NC(=O)COC(=O)c2ccncc2)c(OC)c1 -5.21%
O=C(Nc1ccc(S(=O)(=O)N2CCOCC2)cc1)c1ccc2ncsc2c1 -9.71%
COc1cc(OC)cc(-c2nc3ccccc3c(=O)n2NC(=O)c2cccnc2Cl)c1 -17.9%
O=c1[nH]n2c(=O)c3c([nH]c2c1N=Nc1ccccc1)CCC3 5.2%
O=C1/C(=C/c2coc3ccc(O)cc3c2=O)SC(=S)N1c1ccccc1 -31.6%
O=C1N/C(=C/c2cccs2)C(=O)N1Cc1ccc(F)cc1 -8.47%
COc1ccc(COCC(O)CN2CCC(C(N)=O)CC2)cc1 (stereo not drawn) -6.99%
O=C(CSC(=S)N1CCCCC1)c1c(F)cccc1F -20.4%
COc1ccc2oc(N)c(C=O)c(=O)c2c1 -6.85%
Oc1ccc(N2CCN(C(=S)NCc3ccccc3)CC2)cc1 -4.47%
CC1CN(S(=O)(=O)c2ccc(C(=O)Nc3sccc3C(N)=O)cc2)CC(C)O1 (stereo not drawn) -4.8%
Cc1ccc(O)c(NC(=S)NC(=O)COc2ccc(Br)cc2)c1 -10.4%
Cc1ccnc(NS(=O)(=O)c2ccc(NC(=O)c3ccc(S(=O)(=O)N4CCOCC4)cc3)cc2)n1 -8.81%
N#C/C(=C/c1ccc(-c2ccccc2[N+](=O)[O-])o1)C(=O)NCCN1CCCCC1 2.84%
Cc1ccnc(N2CCC(C(=O)NC3CCCCCC3)CC2)n1 -2.85%
CC(C)OCCCNc1nc2c(c(=O)n(Cc3ccccc3F)c(=O)n2C)n1C -4.4%
COc1ccc(F)cc1S(=O)(=O)N1CCCCC1 -2.33%
O=C(Cc1cccs1)Nc1nnc(SCc2ccc(F)cc2)s1 -11.1%
CCOc1cc(NC(=S)NCCCOC)c(OCC)cc1NC(=O)c1ccco1 -10.9%
CCc1nc2sc(C(=O)O)c(N)c2c2c1CCCC2 3.39%
CCN(CC)N=Nc1cccc(NC(C)=O)c1 2.47%
O=C(O)CCc1nc2cc(Cl)ccc2n(Cc2ccccc2)c1=O -13.1%
COc1ccc(CNC(=O)CCC(=O)Nc2nnc(C(C)C)s2)cc1 -6.23%
CCN(CC)CCn1cnc2c1c(=O)n(CCOC(=O)c1cc(OC)c(OC)c(OC)c1)c(=O)n2C -17%
CCOc1ccc(-n2c(O)c(/C=N/Nc3nnc(C)c(=O)[nH]3)c3ccccc3c2=O)cc1 -44.3%
Cc1cc(C)n2nc(SCC(N)=O)nc2n1 -2.75%
CC(C)CCN1NC2(CCC(C)CC2)NC1=S (stereo not drawn) -4.38%
NC(N)=N/N=C/c1ccc(Cl)c([N+](=O)[O-])c1 3.52%
C=CCN1C=C2C(=O)C(C)(OC(=O)CCc3ccccc3)C(=O)C=C2C=C1c1ccc(C#N)cc1 (stereo not drawn) -11.9%
COc1ccc(/C=C/C(=O)OCC(=O)NCc2cccs2)cc1OC -9.49%
CCOc1ccc(C(=O)NCCCN2CCCC2=O)cc1 -1.06%
C/C=C(\C)C(=O)N1CC2(CC(c3cccc(NC(=O)CCCCC)c3)=NO2)C[C@@H]1C(N)=O (stereo partly drawn) -4.05%
COCCN1C(=O)N[C@@H](CCc2ccccc2)[C@H](C(C)=O)[C@H]1C -14.3%
COc1cc(C(F)(F)F)nc2c(Br)c(C(C)(C)C)nn12 7.7%
CCc1nnc(NC(=O)c2c(O)c3c([nH]c2=O)CCCC3)s1 -3.43%
CCOC(=O)N1CCN(CCC(=O)Nc2cc(OC)ccc2OC)CC1 3.79%
Cc1ccc(S(=O)(=O)NCC(C)NS(C)(=O)=O)cc1 (stereo not drawn) 4.29%
Cc1cccc(NC(=O)CSc2nnc(CCNC(=O)OC(C)(C)C)o2)c1C -4.83%
CC1Cc2ccccc2N1C(=O)CSc1nnc(C2CC2)n1C (stereo not drawn) -12.6%
Cc1c(C)c(C)c2[nH]c(=S)[nH]c2c1C -7.18%
COc1ccc(NC(=S)SC)cc1OC -0.91%
COc1ccc(C2(CNC(=O)Cc3ccc(OC)c(OC)c3)CCCC2)cc1 10.1%
COC(=O)Cc1c(O)ccn(Cc2cccc(C(F)(F)F)c2)c1=O -10.6%
COC(=O)[C@H](Cc1ccccc1)NC(=O)Nc1ccc(OC)cc1 -13.5%
N=C(N)SCc1cccc2ccccc12 -8.51%
CCOc1ccc(-n2c(O)c(/C=N/Nc3nc(C)cc(C)n3)c3ccccc3c2=O)cc1 -10.2%
CC(C)N(C(=O)Cn1cc(SCC(=O)N2CCCC2)c2ccccc21)C(C)C -1.84%
O=C(Cc1cccc2ccccc12)Nc1ccc2oc(-c3ccccc3)nc2c1 -10.3%
CCCc1c(C(=O)O)cnn1-c1ccc(Cl)cc1 -1.8%
COCCN(C(=O)C(C)C)c1nnc(-c2ccc(C(C)(C)C)cc2)s1 -3.33%
COc1ccc(C(=O)O/N=C(\N)Cc2ccc(Cl)cc2Cl)cc1OC -5.94%
COc1ccccc1C(=O)NN1C(=O)C2C3C=CC(O3)C2C1=O (stereo not drawn) -8.76%
O=C1CC(c2ccccc2)=NN1c1ccc([N+](=O)[O-])cc1 -0.56%
CCOC(=O)c1sc(=S)n(-c2cccc(OC)c2)c1N -12.7%
CCN(C(=O)CN1CCN(Cc2ccccc2)CC1)c1c(N)n(Cc2ccccc2)c(=O)[nH]c1=O -14.8%
CC1=CC(C)(C)NC(=S)N1NC(=O)c1ccccc1Cl -1.05%
Cc1nn(Cc2ccccc2)c(C)c1C(=O)NCCN1C(=O)S/C(=C\c2ccc(F)cc2)C1=O 19.6%
Oc1c(CN2CCN(c3ccc(F)cc3)CC2)cc(Cl)c2cccnc12 11.9%
COc1ccc(Cl)cc1C(=O)NCc1cn(C)nc1C -8.12%
